Bioassay records deposited in PubChem BioAssay by National Center for Advancing Translational Sciences (NCATS).
In the library only some 21% were active in any assay of this set; here they are far more common.
Shiga inhibitor: Shiga toxin inhibition | Vero cells, Shiga toxin protein synthesis inhibition reporter | inhibition, % at 38.7 µM | 9.2% of 290,000 active | AID 2315; in the data active = inhibition mostly above about 28%, no sharp cut-off; inactive = mostly below about 43%
Pf growth 48h: inhibits P. falciparum growth in the first generation, 48 h; P. falciparum luciferase growth in erythrocytes, 48 h; Potency, µM (top dose mostly 28.7 µM), actives largely listed as inhibitors; 5.9% of 310,000 active
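Luciferase-expressing parasites in RBCs, 2% Hct / 0.1% parasitemia final; RPMI 1640 + 0.5% Albumax; 37 C, 5% CO2, one generation; luminescence read-out, lower signal = inhibition.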
AMA1-RON2 inh: disrupts binding of P. falciparum AMA1 to RON2; AlphaScreen AMA1-biotinylated RON2 peptide binding; Potency, µM (highest dose often 58.2 µM), hits mostly inhibitors; 0.2% of 360,000 active; AID 720542; also: nearly all actives have a fitted effect of over 45% in size
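AMA1 (3D7) with his tag at 25 nM final met compounds first, then biotinylated RON2 peptide at 25 nM; detection used donor plus acceptor beads, 10 µg/mL apiece, read by AlphaScreen after 30 min at room temperature.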
Cycloheximide cs: counter-screen hit for Shiga toxin inhibitors, cycloheximide; cell reporter, cycloheximide protein synthesis inhibition counterscreen; max response, %; 12% of 300,000 active; AID 2314; in the data active = max response mostly above about 13%, no sharp cut-off; inactive = mostly below about 14%; also: read at 38.3 µM for the half of the compounds with a filed dose
HCV inh: inhibitors of hepatitis C virus infection; AID 651820; Potency, µM (titrated, usually from 41.8 µM), actives largely listed as inhibitors; 3.4% of 340,000 active; Huh7.5.1 HCVcc-Cre infection, luciferase reporter, 44 h
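Cells (1,000/well) were plated 4 h before compound, then infected with HCVcc-Cre virus (~0.5 moi). After 44 h further culture, infection was read as luciferase luminescence following a 15 min substrate incubation at room temperature.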
Pf growth 96h: P. falciparum growth inhibition at 96 hour, primary screen for plastid delayed-death inhibitors | AID 504834 | Potency, µM (highest dose often 28.7 µM), actives largely listed as inhibitors | 6.9% of 320,000 active | P. falciparum luciferase reporter growth, 96 h
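Readout is luminescence from an integrated firefly luciferase in P. falciparum. Red cells, 2% hematocrit and 0.05% parasitemia final, were cultured with compound through two parasite generations (96 hours) at 37 C, 5% CO2.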
A number is an active result; . = inactive; ? = inconclusive; / = not tested or not shown; [ ] = dose if it differs, or a comment. Unless noted, calls follow the shape of the dose curve; as a rule, active = well fitted curve in the direction sought with a large enough effect; inconclusive = small, poorly fitted or top-dose-only effect, or another doubt; inactive = no such curve, though single readings can be large; an effect the other way counts as inactive or inconclusive.

SMILES | Shiga inhibitor | Pf growth 48h | AMA1-RON2 inh | Cycloheximide cs | HCV inh | Pf growth 96h
CCc1nc(Nc2cccc(F)c2)c2oc3ccccc3c2n1 | . | ? | . | . | ? | ?
CCN(C(=O)COC(=O)/C=C/c1cccc([N+](=O)[O-])c1)c1ccccc1 | . | . | . | . | . | ?
NS(=O)(=O)c1ccc(CNC(=S)NCc2ccc(F)cc2)cc1 | . | . | . | . | . | 10µM
CC(C)c1ccc(NC(=O)CSc2n[nH]c(=O)n2-c2cccnc2)cc1 | . | . | . | . | . | 13µM
O=C(Nc1ccc2c(c1)OCO2)c1cnn2c(C(F)(F)F)cc(-c3ccco3)nc12 | . | / | . | . | ? | .
O=C(COC(=O)Cc1n[nH]c(=O)c2ccccc12)Nc1c(Br)cc([N+](=O)[O-])cc1Br | / | / | . | / | . | /
O=c1[nH]c(SCc2ccccc2)nc2[nH]ncc12 | 28 | . | . | . | . | .
C=CCn1c(=O)c(C(=O)Nc2ncccc2C)c(O)c2ccccc21 | / | / | . | / | / | /
COc1cccc(NC(=O)Nc2nccc(C)n2)c1 | 72 | . | . | 38 | . | .
O=C(/C=C/c1ccco1)Nc1ccccc1N1CCOCC1 | . | . | . | . | . | .
O=C(O)c1ccc(NS(=O)(=O)c2ccc(NC(=O)c3ccccc3Cl)cc2)cc1 | . | . | . | . | . | 6.6µM
C#CCOc1ccccc1CNc1ccccc1 | . | . | . | . | . | .
ONC(=Nc1ccc(Cl)cc1)c1ccccc1 | . | . | . | 18 | . | .
CCC(=O)Nc1ccc(NC(=O)/C=C/c2ccc(Cl)cc2)cc1 | . | . | . | . | . | 9.28µM
CC[C@]1(O)CC2CN(CCc3c([nH]c4ccccc34)[C@@](C(=O)OC)(c3cc4c(cc3OC)N(C)[C@H]3[C@@](O)(C(=O)OC)[C@H](OC(C)=O)[C@]5(CC)C=CCN6CC[C@]43[C@@H]65)C2)C1 (some centres not stated) | / | 0.477µM | / | / | / | 0.849µM
COc1ccc(NC(=O)C2CCCN2C(=O)OCc2ccccc2)cc1 (configuration not stated) | . | . | . | . | . | .
FC(F)(F)c1cccc(CN2CCCCCC2)c1 | . | . | . | . | . | /
CC(NC(=O)c1cccs1)C(c1cccs1)N1CCN(c2ccccc2)CC1 (configuration not stated) | . | 9.3µM | . | . | ? | .
[O-]C(=C(C(=S)Nc1cccc2ccccc12)[n+]1ccccc1)c1ccc2c(c1)OCCO2 | / | / | . | / | ? | /
O=C(CCN1C(=O)[C@@H]2Cc3ccccc3CN2C1=O)NCc1ccccc1Cl | . | . | . | . | . | ?
CCN(CC)c1ccc(/C=N/n2nnnc2N)c(O)c1 | . | . | . | 14 | . | .
O=C(c1ccc(COCC(F)(F)F)cc1)N1CCN(c2ccccn2)CC1 | 46.4 | . | . | 35.2 | . | ?
Cc1ccccc1C(=O)Nc1c(C(=O)N(CCN(C)C)Cc2ccco2)oc2ccccc12 | . | ? | . | . | ? | .
COc1ccc(-c2ccc3c(N)c(C(=O)c4cccc(OC)c4)sc3n2)cc1 | . | / | . | . | . | .
COc1ccc(CNCC(O)(c2ccc(F)cc2)c2ccc(F)cc2)cc1 | . | 12µM | . | . | ? | ?
SMILES | Shiga inhibitor | Pf growth 48h | AMA1-RON2 inh | Cycloheximide cs | HCV inh | Pf growth 96h
CCOc1ccccc1N1CCN(C(=O)C2=CC=CN3CCS(=O)(=O)N=C23)CC1 | / | . | . | / | . | .
CCc1ccc(NC(=O)c2cnc(SC)nc2C)cc1 | . | . | . | 29 | ? | ?
CCNCc1cc(Br)c(OCC(=O)Nc2ccccc2)c(OC)c1 | . | ? | . | . | 10µM | ?
CCOC(=O)N1CCN(C(=O)COc2ccc3ccccc3c2Br)CC1 | . | . | . | . | . | 13µM
CCOc1cccc(C(=O)Nc2ccc(N(CC)CC)cc2)c1 | . | . | ? | . | ? | ?
COc1ccc(/C=C/C(=O)NC(=S)N2CCSCC2)cc1 | . | . | . | 37 | . | .
COc1ccc(-n2c(=O)c(CCC(=O)N(C)Cc3cccs3)nc3ccccc32)cc1 | / | 13µM | . | / | ? | ?
O=C(O)c1ccccc1NC(=O)C(Cc1ccccc1)N1C(=O)c2ccccc2C1=O (configuration not stated) | . | . | . | . | . | ?
N#C/C(=C(/O)c1ccc(Cl)cc1)c1nc2ccccc2[nH]1 | . | . | . | . | . | .
COc1ccc(CNC(=O)Cc2cccs2)cc1 | 61 | . | . | 43 | . | ?
O=C(O)c1cccc(NC(=S)N/N=C/c2ccccn2)c1 | 131.1 | . | . | 50.7 | . | ?
CNc1c(NS(=O)(=O)c2ccc(Cl)s2)c(=O)oc2ccccc12 | . | . | . | . | . | .
COc1ccc(C(=O)O/N=C(/c2ccccc2)c2ccncc2)cc1 | 61.0 | . | . | 42.3 | . | .
Cc1ccc(S(=O)(=O)Nc2c(C)[nH]c(=O)[nH]c2=O)cc1C | . | . | . | . | . | 2.62µM
CCOc1cc(C(c2c(C)[nH][nH]c2=O)c2c(C)[nH][nH]c2=O)ccc1OS(=O)(=O)c1ccc(C)cc1 | . | 14.7µM | . | . | . | /
CCOC(=O)Cc1c(C)nc2c(-c3cccc(Br)c3)cnn2c1C | . | . | . | . | . | ?
CCOC(=O)C1CCN(c2ncnc3c2cnn3-c2ccc(Cl)cc2)CC1 | . | . | . | . | . | .
O=C(COc1ccc2ccccc2c1Br)N1CCOCC1 | 39 | . | . | . | . | /
CCCCNC(=O)Cn1nc(Cc2ccncc2)c2ccccc2c1=O | . | . | . | . | . | 9.3µM
CCOC(=O)C1=C(C)N=C2SC(C(=O)OC)=CC(=O)N2C1c1cc(OC)c(OC)c(OC)c1 (configuration not stated) | . | 4.7µM | . | . | . | .
CCc1ccc(OCC(=O)NC(C)(C)C)cc1 | 44 | . | .[11.6 µM] | 23 | . | .
Cc1cc2[nH]c(=O)c(=O)[nH]c2cc1S(=O)(=O)Nc1cccc(C)c1C | . | . | . | . | . | .
Cc1ccc2c(C(=O)N3CCN(c4ccccc4)CC3)cc(-c3cccnc3)nc2c1C | . | 2.33µM | . | . | ? | .
Fc1ccc(N2CCN(Cc3cn[nH]c3-c3ccccc3)CC2)cc1 | . | ? | . | . | . | .
CCCCSc1nnc2c(n1)[nH]c1ccccc12 | 127.8 | . | . | 46.1 | . | .
O=C(Nc1nc2nc(-c3ccccc3)cc(-c3ccccc3)n2n1)c1ccco1 | . | 2.94µM | . | . | ? | /
Cc1ccc(NC(=O)CCc2ccccc2)cc1C | / | / | . | / | / | /
Cc1ccc(N=Cc2ccc[nH]2)c(O)c1 | 98 | . | . | 44 | . | ?
COc1ccc(CC(=O)OC(C)C(=O)Nc2c(C)n(C)n(-c3ccccc3)c2=O)cc1OC (configuration not stated) | / | / | . | / | ? | /
Brc1ccc(-c2csc(N3CCC(c4ccccc4)C3)n2)cc1 (configuration not stated) | . | . | . | . | ? | 8.3µM
